Screens from PubChem BioAssay.
Rows were chosen to be rich in hits. Some 21% of all compounds tested hit in one or more screens of this group.
HCMV inh: human cytomegalovirus inhibition; HFF cells, HCMV-luciferase reporter, 72 h; active compounds read low; activity change, negative = inhibition, % at 57.5 µM; 4.5% of 410,000 active; AID 1259415; in the data active means activity change below about -60%; inconclusive means no clear call, values can overlap the other calls; inactive means above about -39%; further: on the % scale 0 is the no-effect control and ±100 the full control effect
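Two compound doses tested in HFFs infected with HCMV-luciferase, MOI 1 PFU/cell, 72 h at 37C. Lysate luminescence read with OneGlo; data normalized against buffer-only and 10uM Salinomycin inhibitor controls.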
Pf growth 48h: inhibits P. falciparum growth in the first generation, 48 h; P. falciparum luciferase growth in erythrocytes, 48 h; Potency, µM (highest dose often 28.7 µM), inactives show at the top dose activity change, negative = inhibition, most hits filed as inhibitors; 5.9% of 310,000 active; AID 504832; further: potency means the concentration at half of the fitted maximal effect; on the % scale 0 is the no-effect control and ±100 the full control effect
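Luciferase-expressing P. falciparum in infected erythrocytes (2% hematocrit, 0.1% parasitemia final) in RPMI 1640/0.5% Albumax were exposed to compound for 48 hours at 37 C, 5% CO2; growth read as luminescence.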
Shiga toxin inh: inhibitors of Shiga toxin in Vero cells; 9.2% of 290,000 active; Vero cells, Shiga toxin protein synthesis inhibition reporter; inhibition, % at 38.7 µM; in the data active means inhibition mostly above about 28%, no sharp cut-off; inactive means mostly below about 43%; further: 0% is about no effect
Pf growth 96h: P. falciparum growth inhibition at 96 hour, primary screen for plastid delayed-death inhibitors; P. falciparum luciferase reporter growth, 96 h; Potency, µM (doses to about 28.7 µM), for inactives: at the highest dose activity change, negative = inhibition, actives largely listed as inhibitors; 6.9% of 320,000 active; further: potency means the concentration at half of the fitted maximal effect; on the % scale 0 is the no-effect control and ±100 the full control effect
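Infected RBCs, 2% Hct / 0.05% parasitemia final; luciferase-reporter P. falciparum; cpd 96 h, 37 C, 5% CO2; luciferase detection reagent; luminescence.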
HCV inhibitor: inhibitors of hepatitis C virus infection; Huh7.5.1 HCVcc-Cre infection, luciferase reporter, 44 h; Potency, µM (series often up to 41.8 µM), inactives show at the top dose activity change, negative = inhibition, actives largely listed as inhibitors; 3.4% of 340,000 active; AID 651820; further: potency means the concentration at half of the fitted maximal effect; on the % scale 0 is the no-effect control and ±100 the full control effect
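Seed cells (1,000/well) for 4 h; treat with compound and infect with HCVcc-Cre, moi about 0.5. Incubate 44 h, then detect luciferase activity.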
CHX counter: counter-screen hit for Shiga toxin inhibitors, cycloheximide; cell reporter, cycloheximide protein synthesis inhibition counterscreen; max response, %; 12% of 300,000 active; AID 2314; in the data active means max response mostly above about 13%, no sharp cut-off; inactive means mostly below about 14%; further: read at 38.3 µM for the half of the compounds with a filed dose; 0% is about no effect
An asterisk follows results filed as active; ! = not confirmed by another sample; [ ] = another dose, or the depositor's remark. Unless noted, the call rests on the fitted dose curve; in most records, active means well fitted inhibition curve with a large enough effect; inconclusive means small, poorly fitted or top-dose-only effect, or another doubt; inactive means no such curve, though single readings can be large or run the other way.

For NCc1ccc(S(N)(=O)=O)cc1 the results were HCMV inh -24.8, Pf growth 48h inconclusive, Shiga toxin inh 21.6, Pf growth 96h 3.61µM*!, HCV inhibitor -4.0% and CHX counter -0.9.
Cc1ccccc1C(=O)N1CCC(C(=O)NCCc2ccc(S(N)(=O)=O)cc2)CC1 was read as HCMV inh 12.3, Pf growth 48h -7.7%, Shiga toxin inh 3.6, Pf growth 96h -2.6%, HCV inhibitor 30.3% and CHX counter -4.8.
`Cc1nc(-c2ccccc2)cn(O)c1=O` gave HCMV inh 5.2, Pf growth 48h inconclusive, Shiga toxin inh -2.8, Pf growth 96h 24.2%, HCV inhibitor 21.1% and CHX counter -4.3.
`CCSc1nnc2ccc(-c3ccc(OC)c(OC)c3)nn12` gave HCMV inh 54.8, Pf growth 48h -22.1%, Shiga toxin inh 18.8, Pf growth 96h 35.1%, HCV inhibitor -6.8% and CHX counter 24.9*.
For Cc1ccc(S(=O)(=O)NCc2csc(C)n2)cc1 the results were HCMV inh inconclusive, Pf growth 48h 2.5%, Shiga toxin inh -4.3, Pf growth 96h inconclusive, HCV inhibitor 20.6% and CHX counter -3.0.
`CCOc1ccc(NS(=O)(=O)c2ccc(C(=O)N(C)Cc3cccc(OC)c3OC)cc2)cc1` gave HCMV inh -31.0, Pf growth 48h -12.9%, Shiga toxin inh 14.2, Pf growth 96h inconclusive, HCV inhibitor 12.6µM* and CHX counter 5.4.
COc1ccc(Nc2sc(C(=O)c3ccccc3)c(N)c2C(=O)Nc2cc(C)ccc2C)c(OC)c1 was read as HCMV inh -74.1*.
For O=C(O)/C=C/C(=O)NCc1csc2ccccc12 the results were HCMV inh 16.4, Pf growth 48h 13.9%, Shiga toxin inh -6.8, Pf growth 96h 5.2%, HCV inhibitor 25.6% and CHX counter 7.5.
O=C(NNC(=S)Nc1ccccc1)c1cccs1 was read as HCMV inh -1.3, Pf growth 48h 193.0%, Shiga toxin inh 47.1*, Pf growth 96h 256.0%, HCV inhibitor 26.7% and CHX counter 37.8*.
O=C(c1ccc2c(c1)N(Cc1cccc(Cl)c1)C(=O)c1ccccc1S2(=O)=O)N1CCN(c2ccccn2)CC1 was read as HCMV inh -84.1*, Pf growth 48h inconclusive, Shiga toxin inh 18.6, Pf growth 96h 26.5%, HCV inhibitor 14.1µM* and CHX counter -3.6.
`COc1ccc(NC(=O)c2c(Cl)nc3ccccn23)cc1` gave HCMV inh -1.2, Pf growth 48h 147.3%, Shiga toxin inh 74.0*, Pf growth 96h 102.6%, HCV inhibitor 10.1% and CHX counter 31.7*.
Screening CCOC(=O)C1CCN(Cc2cc(Cl)c3ccccc3c2O)CC1 returned Pf growth 48h 1.17µM*, Shiga toxin inh 46.6, Pf growth 96h 1.17µM*, HCV inhibitor -25.2% and CHX counter 11.9*.
Screening CC(=O)c1ccc(NC(=O)CN2C(=O)NC(C)(C3CCCCC3)C2=O)cc1 (stereo not drawn) returned HCMV inh 45.9, Pf growth 48h 1.9%, Pf growth 96h 4.4% and HCV inhibitor -4.7%.
For COc1ccc(-c2c(C#Cc3ccsc3)c3cc(Br)ccc3n2C)cc1 the results were HCMV inh -36.2, Pf growth 48h inconclusive, Pf growth 96h inconclusive and HCV inhibitor inconclusive.
Screening CSc1ccccc1COC(=O)Nc1ccccc1C returned HCMV inh inconclusive, Pf growth 48h inconclusive, Shiga toxin inh 35.8, Pf growth 96h -26.7%, HCV inhibitor -20.6% and CHX counter 29.1*.
Screening C=CCOc1cccc(C2C(C(=O)c3ccco3)=C(O)C(=O)N2Cc2ccncc2)c1 (stereo not drawn) returned HCMV inh -29.7, Pf growth 48h 17.3%, Shiga toxin inh 40.2*, Pf growth 96h 57.5%, HCV inhibitor 2.7% and CHX counter 29.2*.
Screening C=CCNc1cnn(-c2ccccc2)c(=O)c1Cl returned HCMV inh -32.9, Pf growth 48h 0.9%, Shiga toxin inh 79.4, Pf growth 96h 4.0%, HCV inhibitor -6.0% and CHX counter 17.9*.
COc1ccc(N2CC(NC(=O)COc3ccccc3)CC2=O)cc1OC (stereo not drawn) was read as HCMV inh 13.5.
Screening O=S(=O)(c1ccc(N2CCOCC2)cc1)N1CCOCC1 returned HCMV inh 15.4, Pf growth 48h -3.2%, Shiga toxin inh -12.8, HCV inhibitor 8.9% and CHX counter 1.9.
Screening CCc1ccc2cc(C)cc(C)c2n1 returned HCMV inh -12.9.
`C[C@]12CC[C@@H]3c4ccc(O)cc4CC[C@H]3[C@@H]1CCC2=O` gave HCMV inh 47.0, Pf growth 48h inconclusive, Shiga toxin inh 18.5, Pf growth 96h 13.1µM*, HCV inhibitor -8.2%[8.37 µM] and CHX counter 1.8.
Screening N#C/C(=C\c1ccc(-c2nc3ccccc3s2)o1)C(N)=O returned HCMV inh 67.8, Pf growth 48h 86.0%, Shiga toxin inh 50.2*, Pf growth 96h 100.0%, HCV inhibitor 1.2% and CHX counter 38.5*.
For COc1cc2cc(CN(Cc3cccs3)C(=S)Nc3cccc(C)c3)c(=O)[nH]c2cc1OC the results were Pf growth 48h inconclusive, Shiga toxin inh -11.2, Pf growth 96h 0.0%, HCV inhibitor -0.8% and CHX counter 1.1.
For CCCCCc1cc(O)c2c(c1)OC(C)(C)C1CC=C(C)CC21 (stereo not drawn) the results were Pf growth 48h 2.39µM* and Pf growth 96h 3.01µM*.
COc1cc(C=NO)nc(-c2ccccn2)c1 was read as HCMV inh -100.2* and HCV inhibitor inconclusive.
C=CCNC(=O)c1ccccc1NS(=O)(=O)c1ccc(SC)cc1 was read as HCMV inh 2.3, Pf growth 48h -9.4%, Shiga toxin inh -7.0, HCV inhibitor 8.2% and CHX counter -3.2.
For CCNc1nc(Oc2ccc(=O)n(-c3ccccc3)n2)nc(N(C)C)n1 the results were HCMV inh 30.0, Pf growth 48h -13.9%, Shiga toxin inh -10.6, Pf growth 96h 2.62µM*, HCV inhibitor 1.1% and CHX counter -4.6.
Screening NS(=O)(=O)c1cccc(NC(=O)c2cccc(S(=O)(=O)N3CCCCCC3)c2)c1 returned HCMV inh -11.5 and HCV inhibitor inconclusive.
COc1ccccc1Cc1c(-c2ccccc2)nc2ccc(C)cn12 was read as HCMV inh 51.4.
Screening N#Cc1ccccc1S(=O)(=O)N1CCN(C(=O)C2CCCCC2)CC1 returned HCMV inh -1.4 and HCV inhibitor 10.7%.
For Cc1nn(CC(=O)NCCN2CCCCC2C)c(=O)c2cc(-c3ccccc3)nn12 (stereo not drawn) the results were HCMV inh -35.8, Pf growth 48h 14.3%, Shiga toxin inh -3.5, Pf growth 96h 26.4%, HCV inhibitor inconclusive and CHX counter -4.8.
